Shown are actives, neighbours in structure and some others; about 4.1% of the full set was active somewhere.
ALR inh: inhibitors of human ALR sulfhydryl oxidase, primary screen, biochemical, H2O2 detection, HRP-luminol luminescence, single point; AID 485317, 2010; hit rate 3.8% among 290,000; purified ALR, DTT oxidation; inhibition, % (concentration not given with the values);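 active = mean replicate inhibition above about 79%, with every replicate also reaching it, limit read from the data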
Target sequence (P55789 whole entry, looked up): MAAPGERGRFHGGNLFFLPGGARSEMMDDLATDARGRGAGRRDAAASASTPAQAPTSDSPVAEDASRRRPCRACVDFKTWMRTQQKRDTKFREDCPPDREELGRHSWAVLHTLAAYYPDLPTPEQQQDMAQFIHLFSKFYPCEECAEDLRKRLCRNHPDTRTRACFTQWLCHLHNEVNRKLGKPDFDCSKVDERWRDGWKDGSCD
PglD inh: C. jejuni PglD acetyltransferase inhibitors, primary screen, biochemical, DTNB colorimetric, single point; hit rate 0.098% among 360,000; AID 602405, 2012; UDP-N-acetylbacillosamine N-acetyltransferase PglD (Campylobacter jejuni); purified PglD enzyme, DTNB colorimetric CoA detection; inhibition, % at 12.5 µM; in the data active = inhibition above about 16%, passing the limit was not always enough
CFTR F508del cor: F508del CFTR correction, initial screen, CFBE line, single point. CFBE cells, YFP halide quenching; stimulated with forskolin plus potentiator P3; % fluorescence drop versus neutral controls. activity (quench increase), % at 7.58 µM. hit rate 0.36% among 350,000. AID 720511, 2013;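 active = mean added fluorescence quench of at least 8% versus neutral control, with both replicates also reaching 8%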;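 also: cells transiently co-express mutant CFTR-F508del with the halide-sensitive YFP; corrector assay measuring rescue of mutant channel to the surface after 24 h compound exposure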
HIV Env fusion: inhibitors of HIV-1 Env-driven cell-cell fusion, primary screen, HeLa-JRFL effector, CEM21 target cells, luciferase. inhibition, % at 12.3 µM. AID 651610, 2012. hit rate 1.1% among 360,000;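 active = mean replicate inhibition score of at least 50 and every replicate individually at or above 50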;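 also: 0% = plate neutral controls and 100% = maraviroc near 300 nM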
NSD2 HMT inh: NSD2 histone methyltransferase inhibitors, primary screen, biochemical, AlphaScreen, single concentration, set 2; inhibition, % at 12.5 µM; NSD2 peptide methylation, 120 min; Histone-lysine N-methyltransferase NSD2 (Homo sapiens), O96028; hit rate 0.54% among 310,000; AID 743445, 2014; in the data active = inhibition above about 50%
Casp6 inh: human caspase-6 inhibitors, primary screen, biochemical, VEID-R110 fluorescence, single point, set 2; P55212; purified caspase-6, Z-VEID-R110 cleavage fluorescence; inhibition, % at 12.5 µM; hit rate 0.53% among 350,000;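 active = mean inhibition across replicates at least about 35%, with every replicate also reaching that limit, limit read from the data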;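 also: 0% = median of neutral control wells and 100% = no fluorescence left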
Target sequence (P55212 24-179 limits assumed): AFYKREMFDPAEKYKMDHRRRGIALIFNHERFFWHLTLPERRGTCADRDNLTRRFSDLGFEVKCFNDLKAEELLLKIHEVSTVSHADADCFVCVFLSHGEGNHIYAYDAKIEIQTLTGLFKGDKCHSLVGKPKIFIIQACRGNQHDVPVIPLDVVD
Target sequence (P55212 194-293 limits assumed): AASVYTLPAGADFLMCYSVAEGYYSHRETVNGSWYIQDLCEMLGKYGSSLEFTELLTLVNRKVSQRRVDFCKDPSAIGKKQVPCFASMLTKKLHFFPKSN
Numbers without * were called inactive; u = inconclusive; x = no result shown; [ ] = dose if it differs, or a comment.

SMILES	ALR inh	PglD inh	CFTR F508del cor	HIV Env fusion	NSD2 HMT inh	Casp6 inh
O=S(=O)(c1ccc2c(c1)C(=NO)c1cc(S(=O)(=O)N3CCCCC3)ccc1-2)N1CCCCC1	-8	-4	x	126*	-1	x
Cc1ccc(C(=O)Nc2ccc(SC(F)F)cc2)s1	10	3	-2	-216	-9	-4
COc1ccccc1N1CCN(C/C=C/c2ccc(N(C)C)cc2)CC1	99*	x	x	x	x	x
Cc1ccc(S(=O)(=O)N[C@H]2CC[C@H](CC(=O)NCCCN(C)C)O[C@@H]2CO)cc1	x	1	3	x	x	-3
O=C1[C@H](Cc2ccccc2)NCCCC[C@@H](c2ccco2)N1Cc1ccccc1	x	4	1	58*	x	-3
CC[C@@H]1CC=C[C@H]2[C@H]1C(=O)N(Cc1ccccc1)[C@H]2c1ccc(C(F)(F)F)cc1	-7	-1	2	57*	x	-2
C[C@H](CO)N1C[C@H](C)[C@H](CN(C)C(=O)NC2CCCCC2)Oc2ncc(-c3cc4ccccc4o3)cc2C1=O	x	-1	8.7*	x	x	4
O=C(Nc1ccccc1C(=O)NC(Cc1ccccc1)C(=O)NC1CCCCC1)c1ccccc1 (stereo unspecified)	-1	x	x	66*	-1	x
CO[C@H]1CN(C)C(=O)c2ccc(NS(C)(=O)=O)cc2OC[C@H](C)N(Cc2ccccn2)C[C@@H]1C	x	x	2	x	x	-2
CCNC(=O)[C@H]1[C@H](CO)[C@H]2Cn3c(ccc(/C=C/c4ccccc4)c3=O)[C@@H]1N2	x	3	1	x	x	4
CCOC(=O)N1CCN(C(=O)CCCCCn2c(=S)[nH]c3ccsc3c2=O)CC1	93*	x	-3	-3	-4	-1
O=C(NCCn1cc(CN2C(=O)COC[C@H]2c2ccccc2)nn1)Nc1ccccc1	x	x	0	-3[16.7 µM]	x	1
C[C@@H]1CN([C@H](C)CO)C(=O)c2cc(NC(=O)Nc3cccc4ccccc34)ccc2O[C@@H]1CN(C)Cc1ccc(C(F)(F)F)cc1	x	2	-2	74*[16.7 µM]	x	-2
N=C1/C(=C\c2ccc(OC(=O)c3ccco3)cc2)C(=O)N=C2SC(N3CCCCC3)=NN12	10	1	0	-2	x	2
O=C(CCC(=O)N1CCN(c2cccc(Cl)c2)CC1)N1CCN(c2ccccc2)CC1	98*	-2	4	28	4	-2
C/C(=N\NC(=O)c1cccc(N/N=C(\C)c2ccccc2)c1)c1ccccc1	87*	x	x	-51	0	x
CC[C@@]1(C(=O)OC)N[C@H](CN(C)S(=O)(=O)c2ccccc2)[C@@H]2C(=O)N(Cc3ccccc3)C(=O)[C@@H]21	x	3	-1	u	x	0
COc1cccc(-c2ccc3c(c2)O[C@@H](CN(C)C(=O)C2CCOCC2)[C@@H](C)CN([C@H](C)CO)S3(=O)=O)c1	x	2	-1	x	x	5
CCOC(=O)C1CCCN(Cc2c(F)cccc2Cl)C1 (stereo unspecified)	99*	4	1	x	-2	-1
CCOc1ccc(C(=O)CC(NCc2cccs2)C(=O)O)cc1 (stereo unspecified)	97*	6	0	u	0	x
CCOc1ccc(S(=O)(=O)NCCC(=O)N2CCN(C(C)=O)CC2)cc1	x	-2	3	0	-1	-148
C[C@@H]1CCCCO[C@H](CN(C)C(=O)CCC(F)(F)F)[C@H](C)CN([C@H](C)CO)C(=O)c2cc(NC(=O)CCC(F)(F)F)ccc2O1	x	-2	0	87*[16.7 µM]	x	-2
CCc1sc(C(=O)Nc2nc(-c3ccccn3)cs2)cc1C	3	5	x	x	0	x
C[C@H]1CN([C@@H](C)CO)C(=O)Cc2cc(NS(=O)(=O)c3cccs3)ccc2O[C@@H]1CN(C)C	x	-1	-2	x	x	-1
CC[n+]1c(-c2ccccc2)csc1Nc1c(C)n(C)n(-c2ccccc2)c1=O	99*	x	1	6	2	0
SMILES	ALR inh	PglD inh	CFTR F508del cor	HIV Env fusion	NSD2 HMT inh	Casp6 inh
COC(=O)C1=C(Nc2cc(Cl)cc(Cl)c2)CSC1	99*	3	1	1	0	1
C[C@H](CO)N1C[C@H](C)[C@@H](CN(C)C(=O)Nc2cccc(F)c2)Oc2ncc(C3=CCCCC3)cc2C1=O	x	-3	1	-10[16.7 µM]	x	1
CCOC(=O)/C(=N/Nc1ccccc1)N1CCCc2ccccc21	94*	x	x	-48	1	x
CC[C@@H](CC1CCCCC1)C(=O)N(Cc1ccccc1)c1ccccc1	-4	3	-2	60*	x	-4
O=C(NCc1n[nH]c(=S)n1-c1ccc(F)cc1)c1ccc(S(=O)(=O)N2CCOCC2)cc1	36	x	2	7	-3	-1
CCCNC(=O)C1(C)CCCN(C(=O)c2ccc3c(c2)CCO3)C1 (stereo unspecified)	x	2	-3	-5	-4	0
CCOC(=O)C1CCCN(Cc2nc(N)nc(Nc3ccc(OC)cc3)n2)C1 (stereo unspecified)	-9	0	x	70*	7	x
CCCN1CCCCC(NC(=O)COCc2ccccc2)C1=O (stereo unspecified)	x	x	-3	18	x	0
COCC#Cc1ccc2c(c1)O[C@@H](CN(C)S(=O)(=O)c1cccc(OC)c1)[C@@H](C)CN([C@H](C)CO)S2(=O)=O	x	0	x	-4[16.7 µM]	x	0
Cc1cc(C(=O)COC(=O)c2cccc(S(=O)(=O)N(C)C)c2)c(C)n1CC1CCCO1 (stereo unspecified)	x	0	-1	0	1	1
Cc1oc(-c2ccc(Cl)cc2)nc1CSCC(=O)NCCCN1CCOCC1	99*	-24	x	12	-1	x
Cc1cc(N)n2ncc(-c3ccccc3)c2n1	90*	6	x	x	-9	x
Nc1cc(S(=O)(=O)Nc2ccccc2Cl)ccc1N1CCCC1	99*	x	-2	21	9	-2
CCN(CCCNC(=O)C1CCC(=O)N1Cc1ccc(F)cc1)c1cccc(C)c1 (stereo unspecified)	99*	-5	x	x	12	0
CC(C)CC#Cc1ccc2c(c1)O[C@@H](CN(C)S(=O)(=O)c1cccc(F)c1)[C@@H](C)CN([C@H](C)CO)S2(=O)=O	x	-2	2	68*[16.7 µM]	x	3
COCCNC(=O)c1cc2c(c(-c3cccc(C4=CCCC4)c3)n1)[C@@H](CCO)N([S@](=O)C(C)(C)C)C2	x	0	2	1[16.7 µM]	x	2
COCOc1cccc(CN2CCC(C)(Oc3cccc(C#N)c3)C2)c1 (stereo unspecified)	x	-6	8.7*	-14	-2	5
O=C(COC(=O)[C@@H]1CCCN1S(=O)(=O)c1ccc(Cl)cc1)NCC(F)(F)F	5	x	x	28	-1	x
C/C(N)=C(/C#N)C(=O)COC(=O)c1cc2c(s1)CCC(C)C2 (stereo unspecified)	96*	x	0	-4	2	0
O=C(C[C@@H]1CC[C@@H]2NC[C@@H](O)COC[C@H]2O1)Nc1ccccc1	x	2	-1	x	x	-1
C[C@H](CO)N1C[C@H](C)[C@H](CN(C)Cc2cccnc2)OCc2ccccc2-c2c(n(C)c3ccccc23)C1=O	x	-4	3	59*[16.7 µM]	x	2
Cn1c(SCC(=O)c2ccc(O)c(O)c2)nnc1-c1cccs1	99*	x	-4	2	16	40*
CC(O)CNc1nc(N)[nH]c(=O)c1N=Nc1ccccc1 (stereo unspecified)	x	-8	11*	x	6	3

Screening data as filed in PubChem BioAssay.
